# Data as given in ChEMBL document CHEMBL5598561, “ASAP - In vitro binding kinetics” (2024).
# Molecular target: Nonstructural protein 3 (Zika virus) (UniProt A0A024AXB9)
# Conditions: PRVABC59, Concentration 10.0 uM
# Chain of Nonstructural protein 3 (Zika virus) (A0A024AXB9 as listed by the source): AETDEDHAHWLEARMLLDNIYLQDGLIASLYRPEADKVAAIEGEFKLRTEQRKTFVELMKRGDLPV
smiles,measurement,setting,value
CC(C)(C)c1cc(Br)cc(C(=O)Nc2ccc3c(c2)CNC3)c1,pKD,"Immobilization level 10000.0 pg/mm2, Rmax 22.0 pg/mm2, ka 615092.383 M-1s-1, kd 1.528 1/s",5.61
same,pKD,"Immobilization level 12000.0 pg/mm2, Rmax 78.0 pg/mm2, ka 256799.727 M-1s-1, kd 0.952 1/s",5.43
same,pKD,"Immobilization level 13000.0 pg/mm2, Rmax 43.0 pg/mm2, ka 306862.061 M-1s-1, kd 1.159 1/s",5.42
N#C[C@H](Nc1ccc2c(c1)CNC2)c1cccc2[nH]ncc12,pKD,"Immobilization level 10000.0 pg/mm2, Rmax 24.0 pg/mm2, ka 92252.014 M-1s-1, kd 0.378 1/s",5.39
same,pKD,"Immobilization level 12000.0 pg/mm2, Rmax 16.0 pg/mm2, ka 78971.5 M-1s-1, kd 0.214 1/s",5.57
same,pKD,"Immobilization level 13000.0 pg/mm2, Rmax 22.0 pg/mm2, ka 80847.64 M-1s-1, kd 0.299 1/s",5.43
O=C(NC[C@H]1CCCO1)[C@H](Nc1ccc2c(c1)CNC2)c1cc(Cl)cc2[nH]ncc12,pKD,"Immobilization level 10000.0 pg/mm2, Rmax 25.0 pg/mm2, ka 729483.46 M-1s-1, kd 0.307 1/s",6.38
same,pKD,"Immobilization level 12000.0 pg/mm2, Rmax 48.0 pg/mm2, ka 423834.605 M-1s-1, kd 0.21 1/s",6.31
same,pKD,"Immobilization level 13000.0 pg/mm2, Rmax 36.0 pg/mm2, ka 640560.866 M-1s-1, kd 0.251 1/s",6.41
NS(=O)(=O)c1cc(Cl)cc(C(=O)Nc2ccc3c(c2)CNC3)c1,pKD,"Immobilization level 10000.0 pg/mm2, Rmax 26.0 pg/mm2, ka 224016.174 M-1s-1, kd 2.677 1/s",4.92
same,pKD,"Immobilization level 12000.0 pg/mm2, Rmax 52.0 pg/mm2, ka 213819.19 M-1s-1, kd 1.773 1/s",5.08
same,pKD,"Immobilization level 13000.0 pg/mm2, Rmax 31.0 pg/mm2, ka 267165.084 M-1s-1, kd 2.041 1/s",5.12
O=C1Cc2c(cc(Br)cc2C(=O)Nc2ccc3c(c2)CNC3)N1,pKD,"Immobilization level 10000.0 pg/mm2, Rmax 28.0 pg/mm2, ka 911035.824 M-1s-1, kd 0.165 1/s",6.74
same,pKD,"Immobilization level 12000.0 pg/mm2, Rmax 50.0 pg/mm2, ka 582104.975 M-1s-1, kd 0.125 1/s",6.67
same,pKD,"Immobilization level 13000.0 pg/mm2, Rmax 39.0 pg/mm2, ka 879294.654 M-1s-1, kd 0.141 1/s",6.79
O=C(Nc1ccc2c(c1)CNC2)c1cc(Cl)cc(-n2cccc2)c1,pKD,"Immobilization level 10000.0 pg/mm2, Rmax 42.0 pg/mm2, ka 59822.118 M-1s-1, kd 0.636 1/s",4.97
same,pKD,"Immobilization level 12000.0 pg/mm2, Rmax 78.0 pg/mm2, ka 29884.208 M-1s-1, kd 0.167 1/s",5.25
same,pKD,"Immobilization level 13000.0 pg/mm2, Rmax 57.0 pg/mm2, ka 51449.064 M-1s-1, kd 0.399 1/s",5.11
COC(=O)CNC(=O)[C@H](Nc1ccc2c(c1)CNC2)c1cc(Cl)cc(C2CC2)c1,pKD,"Immobilization level 10000.0 pg/mm2, Rmax 43.0 pg/mm2, ka 346362.757 M-1s-1, kd 0.129 1/s",6.43
same,pKD,"Immobilization level 12000.0 pg/mm2, Rmax 59.0 pg/mm2, ka 177006.564 M-1s-1, kd 0.106 1/s",6.22
same,pKD,"Immobilization level 13000.0 pg/mm2, Rmax 62.0 pg/mm2, ka 244445.044 M-1s-1, kd 0.134 1/s",6.26
